Compound activity: PubChem BioAssay, several laboratories
Gli-Sufu antag – Gli-Sufu pathway antagonists, primary screen, luciferase luminescence, Sufu-KO-LIGHT cells, uHTS. Sufu-KO-LIGHT fibroblasts, Gli luciferase reporter luminescence. inhibition, % at 5 µM. actives 0.74% (n = 340,000). AID 588413, 2011;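 active means inhibition above about 55%, limit read from the data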;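 further: 0% = DMSO-treated cells and 100% = wells with medium but no cells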
esBAF inh – Bmi1 luciferase reporter increase in mESCs, primary screen, esBAF inhibitor project, mouse ES cells, Bmi1 luciferase knock-in, single point | actives 2% (n = 350,000) | reporter increase, % at 12.5 µM | 24 h; 100% = twice the neutral-well signal; in the data active means activation above about 40%; inconclusive means no clear call, values can overlap the other calls;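 further: 0% = median of the plate's neutral control wells and 100% = double that signal; a rise in the Bmi1 reporter signal indicates esBAF inhibition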
SMARCA2 act – SMARCA2 (BRM) function activators, primary screen, cell-based, luminescence, high throughput | activation, % at 9.1 µM | MG213 cells, MMTV-luciferase reporter, dexamethasone, overnight | actives 1% (n = 370,000) | AID 652017, 2013; in the data active means activation above about 7.8%;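 further: 0% = vehicle wells and 100% = reference activator wells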
697 NFkB inh – inhibitors of PMA/ionomycin-induced NF-kB reporter, 697 cells, primary screen, B-cell NF-kB inhibitor project, cell-based, luminescence, uHTS | 697 B-cell NF-kB luciferase reporter, 16 h | inhibition, % at 4 µM | actives 0.33% (n = 330,000); in the data active means inhibition above about 35%
Jurkat NFkB inh – inhibitors of induced NF-kB luciferase reporter, primary screen, TCR NF-kB activation inhibitor project, cell-based, luminescence, uHTS. actives 0.53% (n = 330,000). AID 435003, 2010. Jurkat, PMA/ionomycin-induced NF-kB luciferase reporter. inhibition, % at 4 µM; in the data active means inhibition above about 50%
Active calls of the source: *; ? = inconclusive; / = no result shown. Only some compounds are listed: those with a hit (about 3.3% of all), similar ones and a draw of the others.

SMILES	Gli-Sufu antag	esBAF inh	SMARCA2 act	697 NFkB inh	Jurkat NFkB inh
CC(=O)Nc1ccc(S(=O)(=O)Nc2ccc3c(c2)OCO3)cc1	0	-4	-3	-3	16
COC(=O)c1ccc(N=Nc2ccccc2)cc1	-38	76*	3	-39	-76
O=C(c1cc(COc2ccc(F)cc2F)on1)N1C[C@H]2CC[C@H]1C2	-16	46*	7	-37	-29
Cc1noc(C)c1NC(=O)Nc1ccc2c(c1)C(=O)N(C)[C@@H]1CC[C@@H](CC(=O)NCc3ccc(Cl)cc3)O[C@@H]1CO2	/	-2	/	/	/
CC(=C/c1ccco1)/C=N/N1CCN(c2ccccc2)CC1	-65	49*	4	-67	-68
C[C@@H]1CN([C@@H](C)CO)C(=O)c2cc(C#Cc3cccc(F)c3)cnc2O[C@H]1CN(C)CC1CCCC1	/	-7	/	/	/
CC(=O)N(C)C[C@@H]1Oc2cc(-c3ccccc3C)ccc2S(=O)(=O)N([C@H](C)CO)C[C@H]1C	/	-1	/	/	/
COc1ccc2nc(N3CCCC(C(=O)NCCc4ccc(OC)c(OC)c4)C3)sc2c1 (stereo not given)	-39	53*	1	-79	-1
CN(C)C(=O)CNc1ccn2nc(-c3cccc(Cl)c3)cc2n1	/	35	-1	/	/
Cc1cccc(NC(=O)CCCc2ccccc2)c1	-5	63*	5	16	-71
Clc1ccc(OCc2nc(-c3ccncc3)no2)cc1	-35	62*	2	-74	-44
O=c1[nH]c(COc2ccc(Br)cc2Cl)nc2ccccc12	-74	45*	2	-81	-52
COc1cc(NC(=O)c2ccc3c(c2)OCO3)c2ncccc2c1	-11	?	-3	-31	-36
CN(C)/C=N/c1cnc(C(=O)c2ccc(Cl)cc2)n1C	-107	45*	1	-123	-98
O=C(COc1ccccc1)Nc1ccc(-c2ccc(N3CCOCC3)nn2)cc1	-42	-16	2	-61	-10
COc1ccc(-c2ccc3c(=O)cc(-c4ccsc4)oc3c2)cn1	-6	7	2	-14	-16
O=C(Nc1ccc2c(c1)Cc1cc([N+](=O)[O-])ccc1-2)C(F)(F)F	-31	42*	-1	/	/
Cc1[nH]nc(N=CC2=C(O)CC(C)(C)CC2=O)c1-c1ccccc1	-15	45*	-4	-20	-16
Cn1c2ccccc2c2nnc(NN)nc21	-1	5	-3	5	-2
Cc1nc(CSc2nc3[nH]ncc3c(=O)n2-c2ccccc2)cs1	3	-6	-1	-17	-11
C(=N\NC1=Nc2cccc3cccc1c23)/c1ccccn1	70*	/	-1	/	/
O=C(C[C@H]1CC[C@@H]2[C@H](COC[C@H](O)CN2Cc2nccs2)O1)NCc1ccc(Oc2ccccc2)cc1	/	0	/	/	/
COc1ccc(NC(=O)Nc2ccc3c(c2)CC(=O)N([C@@H](C)CO)C[C@H](C)[C@H](CN(C)C(=O)NC(C)C)O3)cc1	/	2	/	/	/
Cc1cc(C(=O)OCC(N)=O)c(C)n1-c1ccccc1	-9	/	3	-9	-16
COc1ccc(-c2csc(Nc3cc(C)ccn3)n2)cc1OC	-13	43*	-1	-116	-88
SMILES	Gli-Sufu antag	esBAF inh	SMARCA2 act	697 NFkB inh	Jurkat NFkB inh
CCn1cc(C2=NC(C(C)C)CO2)c2ccccc21 (stereo not given)	-4	2	1	-2	-16
C[C@@H]1CN([C@H](C)CO)C(=O)c2cc(NC(=O)CCCN(C)C)ccc2O[C@@H](C)CCCCO[C@H]1CN(C)Cc1ccc2c(c1)OCO2	/	-3	/	/	/
Cc1cccc(Nc2nc(N)nc(CSc3nccn3C)n2)c1	-52	53*	7	-38	-19
COc1cc(S(=O)(=O)NCCOC23CC4CC(CC(C4)C2)C3)c(OC)cc1Cl	-2	/	-2	-34	9
Cc1ccc(Nc2ncnc3ccccc23)cc1	-67	46*	3	-102	-94
Cc1ccc(NC(=O)CN(C)S(=O)(=O)c2cccs2)c(Br)c1	38	32	-2	-1	-5
O=C(COc1ccc(Br)cc1Cl)NC(=S)Nc1ccccn1	-31	50*	-1	-25	-127
COC(=O)c1sccc1N/N=C/c1ccc(OC)c(OC)c1OC	-57	52*	4	-41	-29
O=C(c1ccc(COc2ccccc2[N+](=O)[O-])o1)N1CCCCCC1	-28	55*	4	-39	-36
O=C(Nc1cccc(-c2nc3ccccc3s2)c1)c1cc(-n2cnnc2)ccc1Cl	-5	82*	/	-31	-29
CCCC(=O)N1C[C@@H]2[C@H](c3ccccc31)[C@H](CO)N2C(=O)Nc1ccc(F)cc1	/	-3	/	/	/
O=C(Cc1ccccc1)Nc1cc2c(cc1Cl)OCCCO2	-57	64*	5	-78	-63
COc1ccc(NC(=O)c2ccccc2NC(=O)C2CCCCC2C(=O)O)cc1 (stereo not given)	-28	51*	4	/	/
Cc1ccc(Nc2nc(N)nc(CSc3nccn3C)n2)cc1	-76	/	5	-140	-95
CCOc1ccc(NC(=O)CN(C)S(=O)(=O)c2cccs2)cc1	7	54*	4	-1	-24
Cn1c(SCc2ccc(C#N)cc2Cl)nc2ccccc21	-88	87*	5	-145	-90
CCC(CC)c1nnc(NC(=O)c2cccc(S(=O)(=O)N3CCc4ccccc43)c2)s1	1	-5	-4	-24	-7
CN(C)CCCN=c1cc(-c2ccccc2)oc2ccc(Cl)cc12	-19	/	6	/	/
COC(=O)c1ccc(-c2ccc([C@H]3[C@H]4C=CC[C@@H](C)[C@@H]4C(=O)N3Cc3ccccc3)c(F)c2)cc1	3	59*	0	-37	1
Cc1cc(C)nc(SCC(=O)N2CCc3ccccc32)n1	-58	42*	1	-43	-60
COCC(=O)Nc1nc2ccccc2s1	-31	19	4	-45	-38
C=C(C)CNC(=S)Nc1nc2c(cc1C(=O)OCC)CCCC2	-60	62*	0	/	/
C[C@@H]1CN([C@H](C)CO)C(=O)c2cccc(NS(=O)(=O)c3cn(C)cn3)c2O[C@@H]1CN(C)Cc1ccc(Cl)c(Cl)c1	/	-1	/	/	/
N/C(=N\OC(=O)c1ccc(Cl)cc1)c1ccc(Cl)cc1	-71	10	3	-96	-103
Cc1cc(C)c(C#N)c(SCC2COc3ccccc3O2)n1 (stereo not given)	-5	2	-2	1	-7
SMILES	Gli-Sufu antag	esBAF inh	SMARCA2 act	697 NFkB inh	Jurkat NFkB inh
COc1cccc(OCc2cc(C(=O)N3CCNC(=O)C3Cc3ccccc3)no2)c1 (stereo not given)	-7	51*	2	-65	-35
CC1CCCN(CCCNC(=O)c2ccc(CS(=O)(=O)Cc3cccc(Cl)c3)o2)C1 (stereo not given)	18	-3	-1	12	-9
Cc1cccc(N=C2NC(=O)/C(=C\c3cccs3)S2)c1	-10	/	7.9*	-10	10
Nc1ccc(C(=O)OCCc2ccccc2)cc1	-123	-12	5	-50	-72
COc1ccc(C(=O)COC(=O)c2sccc2C)cc1OC	-41	91*	2	13	-21
O=C(NC1CCCCC1)c1cc(-c2ccccc2Cl)on1	-46	57*	2	-84	-70
